Bioassay records from PubChem.
GLP1R inv ag: qHTS of GLP-1 Receptor Inverse Agonists (Inhibition Mode) | Glucagon-like peptide 1 receptor (Homo sapiens), P43220 | HEK293 GLP-1R CRE-luciferase, luminescence, 24 h; GLP-1R form is constitutively active | Potency, µM (doses to about 38.3 µM), inactives show at the highest dose activity change, negative = inhibition, actives largely listed as inhibitors | AID 624417, 2012 | 410,000 tested, 1.6% active; further: on the % scale 0 is the no-effect control and ±100 the full control effect; nearly all actives have a fitted effect of over 55% in size
Target sequence (P43220 whole entry, looked up): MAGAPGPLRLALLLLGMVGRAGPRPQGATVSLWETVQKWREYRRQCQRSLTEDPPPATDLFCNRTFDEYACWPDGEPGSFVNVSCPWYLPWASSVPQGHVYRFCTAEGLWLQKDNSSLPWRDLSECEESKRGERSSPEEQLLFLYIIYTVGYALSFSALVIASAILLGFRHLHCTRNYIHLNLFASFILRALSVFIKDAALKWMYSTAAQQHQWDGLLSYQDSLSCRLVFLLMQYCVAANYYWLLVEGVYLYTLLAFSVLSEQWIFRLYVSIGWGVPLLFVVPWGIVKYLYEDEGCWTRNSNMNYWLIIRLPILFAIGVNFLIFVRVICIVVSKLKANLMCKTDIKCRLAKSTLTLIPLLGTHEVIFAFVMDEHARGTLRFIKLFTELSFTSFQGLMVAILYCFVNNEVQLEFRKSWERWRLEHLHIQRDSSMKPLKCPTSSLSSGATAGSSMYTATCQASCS
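Cells are plated, allowed 12 hours at 37 deg C, then treated with compounds for 24 hr before luciferase detection reagent is added and luminescence is read after 12 min at room temperature. The HEK293 line carries constitutively active GLP-1R with a cAMP-responsive reporter.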
GLP-1R agonist: qHTS of GLP-1 Receptor Agonists; Glucagon-like peptide 1 receptor (Homo sapiens), P43220; 380,000 tested, 0.007% active; Potency, µM (series often up to 45.6 µM), for inactives: top-dose activation, actives largely listed as activators; HEK293 GLP-1R CRE-luciferase, luminescence, 4-6 h; cells express a hypersensitive GLP-1R form; AID 624172, 2012; further: % of control where 0% means no effect
HEK293 tox: qHTS of GLP-1 Receptor Inverse Agonists: Cytotox Screen. HEK293 cAMP-luciferase reporter cells, luminescence, 24 h. Potency, µM (series often up to 38.3 µM), inactives show at the top dose activity change, negative = inhibition, usual class: inhibitors. 410,000 tested, 0.13% active;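 further: loss of luciferase light is scored as toxicity; on the % scale 0 is the no-effect control and ±100 the full control effect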
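Seeding density was 200 cells/uL; after overnight-length (12 h) culture, 23 nL compounds went on for 24 h at 37 °C. Readout used a luciferase detection reagent, luminescence taken after 12 min at room temperature.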
Numbers without * were called inactive; ? = inconclusive; · = no result shown; [ ] = remark or other dose. Shown are actives, neighbours in structure and some others; about 1.7% of the full set was active somewhere. The call rests on the fitted dose curve; in most records, active means well fitted curve in the direction sought with a large enough effect; inconclusive means small, poorly fitted or top-dose-only effect, or another doubt; inactive means no such curve, though single readings can be large; an effect the other way counts as inactive or inconclusive. Potency means the concentration at half of the fitted maximal effect.

SMILES	GLP1R inv ag	GLP-1R agonist	HEK293 tox
O=C(NC(=O)N1CCN(c2cccc(Cl)c2)CC1)c1ccccc1	-8%	-7%	-4%
CC12CCC(=O)N1C(C(=O)Nc1nc3ccc(Cl)cc3s1)CS2 (stereo not drawn)	2.8µM*	16%	-3%
O=C(CSc1ncccn1)N(Cc1cccnc1)C(CCc1ccccc1)c1nc2ccccc2[nH]1 (stereo not drawn)	12%	-3%	-1%
O=C1C=CC(c2ccccc2)(c2ccccc2)CC1	?	11%	9%
Clc1cccc(-c2nc(NCCCN3CCOCC3)c3ccccc3n2)c1	10µM*	3%	-8%
CCOC(=O)c1c(C)[nH]c(N=Nc2ccc(C)cc2)c1C	?	23%	?
Cc1cccc(C(=O)OCC(=O)NCCNC(=O)COC(=O)c2cccc(C)c2C)c1C	-8%	1%	1%
CCN(CC)CCOC(=O)c1ccc(N)cc1Cl	·	-4%	·
Cc1ccc(CN(C(=O)c2ccccc2[N+](=O)[O-])C2CCS(=O)(=O)C2)o1 (stereo not drawn)	15%	-2%	-15%
CCOC(=O)C1=C(c2ccccc2)N=c2s/c(=C\c3cccc(O)c3)c(=O)n2C1c1cccs1 (stereo not drawn)	11µM*	-1%	-10%
CCOc1ccc(-c2c(C(=O)N/N=C/c3cccs3)nnn2-c2nonc2N)cc1	-30%	0%	-21%
Cc1ccc(/C=N/n2c(-c3ccccc3)csc2=S)cc1	·	-4%	·
CC1CN(C(=O)Cn2c(=O)oc3ccccc32)CC(C)O1 (stereo not drawn)	-8%	7%	0%
Cc1ccccc1N=C1C(=O)Nc2ccccc21	26%	-1%	-1%
O=[N+]([O-])c1cc(S(=O)(=O)N2CCOCC2)ccc1OCc1ccccc1C(F)(F)F	-26%	3%	-19%
CSc1cccc(Nc2cc(C(=O)NCCc3ccc(Cl)cc3)c3ccccc3n2)c1	5µM*	-15%	4%
Cc1ccc(SCCNC(=S)Nc2cc(C)cc(C)c2)cc1	7.9µM*	1%	?
CCOc1ccc(S(=O)(=O)NCCC(=O)NCc2ccncc2)cc1	4%	-12%	6%
COc1cccc(CNCC2CCCO2)c1 (stereo not drawn)	21%	-6%	-1%
Cc1ccc(C(=O)NCCCn2ccnc2)cc1[N+](=O)[O-]	-18%	-2%	1%
Cc1nc(N2CCCCC2)c2c(C)c(C(=O)Nc3cccc(C(F)(F)F)c3)sc2n1	?	10%	-20%
O=C(CCCSc1nnnn1-c1cccc2ccccc12)c1ccc(F)cc1	10µM*	10%	-5%
OCCNc1nc(-c2ccccc2)c2cc(Br)ccc2n1	88%	?	12%
COc1cccc(C(=O)Nc2ccccc2OCc2cc(=O)n3ccccc3n2)c1	-6%	·	-5%
COc1ccccc1NC(=S)NCCSc1ccc(Cl)cc1	1%	10%	2%
SMILES	GLP1R inv ag	GLP-1R agonist	HEK293 tox
c1ccc2c(c1)CC/C2=N/Nc1nc2ccccc2[nH]1	?	0%	3.5µM*
Cc1cccc(NC(=O)CNC(=O)c2ccc(-n3cncn3)c([N+](=O)[O-])c2)c1C	15%	12%	5%
Cc1cccc(NC(=O)CN2C(=O)CC(c3ccccc3)Sc3ccccc32)c1 (stereo not drawn)	4%	-9%	5%
O=C(CNc1ccc(F)cc1Cl)Nc1cccc(S(=O)(=O)N2CCCCC2)c1	?	4%	-24%
Cc1ccc([C@H]2C(C(=O)O)=CC[C@@H](c3ccc(Cl)c(Cl)c3)N2S(=O)(=O)c2ccc(C)cc2)cc1	10µM*	-2%	-11%
CN(C)S(=O)(=O)c1cccc(N=C2SCCN2Cc2ccccc2)c1	11µM*	19%	15%
CC(C)(C)OC(=O)NCCCCCc1nnc(SCc2c(F)cccc2Cl)o1	10µM*	14%	-2%
CCCc1cc(=O)oc2cc(C)cc(OCC(=O)N3CCC(C(N)=O)CC3)c12	-13%	-1%	-8%
CCOc1cc(/C=N/NC(N)=S)cc(Br)c1OCc1ccccc1C	?	-10%	?
Cc1c(C(=O)NNc2c(Cl)cccc2Cl)n(C)oc1=O	3.5µM*	-6%	-19%
CCOC(=O)C1CCCN(C(=O)c2ccc3[nH]c4c(c3c2)CC(C)CC4)C1 (stereo not drawn)	-40%	0%	-5%
CCOc1cc(CNc2ccc3c(c2)OCCO3)cc(Br)c1OCC	2.2µM*	1%	-29%
C[N+]1([O-])[C@@H]2Cc3cc4c(cc3[C@@H]1Cc1cc3c(cc12)OCO3)OCO4 (stereo partly drawn)	15%	-1%	5%
Cc1onc(-c2ccccc2Cl)c1C(=O)O/N=C(\N)c1ccccc1	10µM*	16%	?
COc1cccc(C2CNC3(CCCC(C)C3)c3[nH]c4ccccc4c32)c1OC (stereo not drawn)	?	-1%	?
OC(Cc1ccccc1)c1ncc(-c2ccc3ccccc3c2)[nH]1 (stereo not drawn)	-23%	14%	-9%
O=C1Nc2ccccc2/C1=N\N=C\c1ccc(O)c(O)c1	25%	15%	11µM*
CC(C)C[C@H]1CNC(=S)N1C[C@H]1CCCN1C[C@H](Cc1ccccc1)N1C[C@H](Cc2ccc(O)cc2)N(CCc2ccccc2)C1=S	?	-3%	-16%
CCOc1ccc(N(CC(=O)Nc2ccc(C)c(C)c2)S(=O)(=O)c2c(C)noc2C)cc1	10µM*	7%	14%
S=C(Nc1ccc(Oc2ccccc2)cc1)NC1CCCCCC1	10µM*	-4%	?
COc1cc(NC(=O)CN(C)S(=O)(=O)c2ccc3c(c2)CC(C)N3C(C)=O)cc(OC)c1 (stereo not drawn)	-3%	2%	-2%
C=CCn1nc([N+](=O)[O-])nc1Sc1cccc2cccnc12	?	-21%	2.8µM*
CO/N=C(/CNC(=O)c1cccc(Cl)c1)c1ccc(Cl)cc1	11µM*	1%	28%
Cc1ccc(-c2nnc3cccc(Cl)n23)cc1	7%[0.307 µM]	-11%	-7%[0.307 µM]
O=C(Nc1ccc2ccccc2c1)c1onc2c1CCCC2	8.9µM*	-1%	-5%
SMILES	GLP1R inv ag	GLP-1R agonist	HEK293 tox
O=C(Cc1ccccc1)Nc1sc2c(c1C(=O)Nc1ccccc1Cl)CCC2	7%	·	3%
O=C(Nc1ccc(S(=O)(=O)Nc2ccccc2F)cc1)N1CCCCC1	-21%	18%	-5%
CC1=C(c2ccccc2)SC2=NCCN21	-15%	-4%	11%
O=C1[C@H]2[C@@H](c3ccccc3)N[C@]3(CCCN(Cc4ccc(F)cc4)C3=O)[C@H]2C(=O)N1Cc1ccccc1	-23%	-1%	-6%
CCOCCCn1c(=N)c(S(=O)(=O)c2ccc(C)cc2)cc2c(=O)n3cccc(C)c3nc21	3%	7%	3%
O=[N+]([O-])c1cccc(C=NN=C2c3ccccc3-c3ccccc32)c1	16%	0%	17%
Cc1ccc2[nH]c(=O)c(COC(=O)C3CCCCC3)cc2c1	12%	5%	-6%
CC(C)Oc1ccccc1C1Nc2ccccc2C(=O)N1c1ccc2c(c1)OCCO2 (stereo not drawn)	10µM*	-9%	23%
Cc1cc(C(=O)N2CCN(c3ccc([N+](=O)[O-])cc3)CC2)n[nH]1	1%	2%	-7%
